From PubChem
EBNA-1 inh – blocks EBNA-1 binding to DNA. 300,000 tested, 0.34% active. EBNA-1 DNA binding, fluorescence polarization. inhibition, % at 14.8 µM. AID 1950; in the data active = inhibition above about 28%
PAFAH2 FP inh – inhibitors of human PAFAH2 | Q99487 | recombinant PAFAH2, FP-rhodamine activity probe, fluorescence polarization | inhibition, % at 3.39 µM | 340,000 tested, 0.99% active | AID 492956;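 active = inhibition above the mean over all tested compounds plus 3 SD, cut at about 30% in these data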;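 note: inhibitors block probe labeling of enzyme so polarization drops; 0% = enzyme with DMSO and 100% = wells lacking PAFAH2 protein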
pPAFAH FP inh – inhibitors of human plasma PAF acetylhydrolase (pPAFAH); recombinant pPAFAH, FP-rhodamine probe fluorescence polarization; Q13093; inhibition, % at 3.39 µM; AID 463082; 330,000 tested, 1.5% active;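 active = inhibition above the mean inhibition across the screen plus 3 SD, cut at about 25% in these data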;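 note: inhibitors block binding of the rhodamine activity-based probe so polarization drops; 0% = enzyme with DMSO and 100% = wells lacking pPAFAH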
Target sequence (Q13093 whole entry, looked up): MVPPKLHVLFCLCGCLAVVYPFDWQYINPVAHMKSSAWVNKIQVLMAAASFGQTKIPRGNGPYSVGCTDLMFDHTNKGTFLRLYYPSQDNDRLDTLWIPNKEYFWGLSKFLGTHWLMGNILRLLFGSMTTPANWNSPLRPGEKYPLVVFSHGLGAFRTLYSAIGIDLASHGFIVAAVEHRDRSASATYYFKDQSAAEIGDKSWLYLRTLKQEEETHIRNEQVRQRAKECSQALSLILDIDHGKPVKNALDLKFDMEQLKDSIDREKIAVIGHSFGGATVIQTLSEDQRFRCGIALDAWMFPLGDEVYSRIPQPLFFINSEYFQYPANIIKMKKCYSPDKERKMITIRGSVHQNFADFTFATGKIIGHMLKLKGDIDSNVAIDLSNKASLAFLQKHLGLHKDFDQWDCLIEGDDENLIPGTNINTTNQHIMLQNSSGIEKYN
PAFAH1B2 FP inh – inhibitors of human PAFAH1B2. P68402. recombinant PAFAH1B2, FP-rhodamine activity probe, fluorescence polarization. inhibition, % at 3.39 µM. 340,000 tested, 1.2% active;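 active = inhibition above the mean of all tested compounds plus 3 SD, cut at about 24% in these data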;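 note: 0% = enzyme with DMSO and 100% = wells lacking PAFAH1B2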
PAFAH1B3 FP inh – blocks human PAF acetylhydrolase 1B catalytic subunit 3; inhibition, % at 3.39 µM; recombinant PAFAH1B3, FP-rhodamine probe, fluorescence polarization; 340,000 tested, 0.28% active; Q15102; AID 492972;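 active = inhibition above the screen-wide average of all tested compounds plus 3 SD, cut at about 25% in these data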;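 note: 0% = enzyme with DMSO only and 100% = wells lacking PAFAH1B3 protein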
ZTA DNA inh – blocks Epstein-Barr virus ZTA, an EBNA-1 counter-screen. P03206. ZTA-DNA binding, fluorescence polarization. inhibition, % at 11 µM. 320,000 tested, 0.15% active; in the data active = inhibition above about 33%
* = called active by the depositor; · = not tested or not shown. Most compounds without a hit are left out; they make up all but 2.9% or so of the library.

SMILES	EBNA-1 inh	PAFAH2 FP inh	pPAFAH FP inh	PAFAH1B2 FP inh	PAFAH1B3 FP inh	ZTA DNA inh
Cc1cc(C)n2c(SCC(O)=C(C#N)c3nc4ccccc4[nH]3)nnc2n1	·	3	·	2	3	·
COc1ccccc1N1CCN(C(=O)C2CCN(S(=O)(=O)c3ccccc3F)CC2)CC1	·	6	-2	3	-1	-2
NC(=S)n1[nH]c(-c2ccc([N+](=O)[O-])cc2)c(N=Nc2ccc(Cl)cc2)c1=O	·	41*	·	9	9	·
Cc1nn(-c2ccccc2)c(C)c1NC(=O)COC(=O)c1ccc(Cl)c(N)c1	2	27	28*	3	8	3
Cc1cccc(Nc2nnc(SC/C(O)=C(\C#N)c3nc4ccccc4[nH]3)s2)c1	4	-13	25*	20	16	5
COc1ccc(NC(=O)CN2CCN(S(=O)(=O)N3CCCCCC3)CC2)cc1	9	-11	8	1	-1	5
CC1=CCC(/C=N\Nc2nnc3c(n2)[nH]c2ccccc23)CC1 (configuration not stated)	-9	·	0	·	·	1
Cc1nc(-c2ccccc2)sc1C(=O)Nc1ccccc1F	4	-2	8	9	-7	0
CC(C)(C)C(=O)OCc1cn(-c2ccc(Cl)cc2)nn1	8	7	-5	2	1	-27
Cc1cc(C)n(-c2n[nH]c(C)c2[N+](=O)[O-])n1	-22	4	-1	2	0	3
CCc1cccc(Nc2cnn(C34C[C@@H]5C[C@@H](CC(CC(=O)O)(C5)C3)C4)c(=O)c2Cl)c1	1	-1	-1	32*	2	5
N/C(=N\OC(=O)CCc1ccccc1)c1ccc(Br)cc1	0	-2	6	71*	4	-8
COc1cc(NCCC(=O)c2cccs2)c(OC)cc1Cl	0	11	7	8	7	4
CCOc1ccc(NC(=O)CCc2nnc3ccc(N4CCC5(CC4)OCCO5)nn23)cc1	-15	2	1	-4	-2	3
CC(C)c1ccc(NC2CCCN(C(=O)c3n[nH]c4c3CCC4)C2)cc1 (configuration not stated)	3	3	3	27*	2	5
COc1ccccc1NC(=O)CS(=O)(=O)c1cn(CC(=O)N2CCCC2)c2ccccc12	6	-7	-1	1	5	1
O=c1[nH][nH]c2c(N=Cc3ccccc3O)ccc(F)c12	·	62*	·	40*	61*	·
N=c1c(S(=O)(=O)c2ccc(Cl)cc2)cc2c(=O)n3ccccc3nc2n1Cc1ccco1	-5	4	21	1	-2	-9
O=C(CSc1nnc(Cc2cccs2)n1-c1ccc(Cl)cc1)NCc1ccc2c(c1)OCO2	10	3	25*	-2	0	5
O=C(COC(=O)CCSc1ccccc1)Nc1cc(F)ccc1F	-10	-1	9	32*	8	-6
Cc1cccc(-n2c(-c3ccncc3)n[nH]c2=S)c1C	2	-5	30*	4	8	7
CC[C@]12c3[nH]c4ccc(OC)cc4c3CCN1C(=O)C(CC(=O)NCCCN(C)C)C[C@@H]2C(=O)N1CCN(C(=O)c2ccco2)CC1 (some centres not stated)	·	-4	-2	-2	0	·
O=C(COC(=O)c1nc(Cl)ccc1Cl)Nc1ncc(Cl)cc1Cl	-4	52*	4	61*	51*	-30
COc1ccc(OCC(=O)Nc2c3c(nn2C(C)(C)C)CSC3)cc1	-7	-4	8	1	3	-16
CCCc1cc(=O)[nH]c(SCC(=O)Nc2cc(S(=O)(=O)N3CCCCC3)ccc2C)n1	·	-2	4	24*	15	-5
SMILES	EBNA-1 inh	PAFAH2 FP inh	pPAFAH FP inh	PAFAH1B2 FP inh	PAFAH1B3 FP inh	ZTA DNA inh
NC(=O)c1sc2nc3c(c(-c4ccco4)c2c1N)CCCC3	2	-3	18	6	3	-5
O=C(CCCC(=O)N/N=C\c1ccccn1)N/N=C\c1ccccn1	8	2	5	-4	9	-3
S=c1[nH]nc(CSCc2ccccc2Cl)n1-c1ccccc1	-10	-2	27*	6	-1	-10
Cc1c(Cl)cnc(NC(=O)COC(=O)c2ccc([N+](=O)[O-])s2)c1Cl	2	47*	20	16	33*	-4
CCCSc1cc(NCCOC(=O)CCC)c([N+](=O)[O-])c2nonc12	-1	-8	2	4	6	-3
Cc1ccc(-n2cc(CN3CCC(O)(c4ccccn4)CC3)c(-c3ccc(F)cc3)n2)cc1	7	2	8	0	10	2
